Laboratory results: PubChem BioAssay (NCATS)
Records with an inconclusive call do not appear. Activity calls are given as the source filed them. The call rests on the fitted dose curve; in most records, active means well fitted curve in the direction sought with a large enough effect; inconclusive means small, poorly fitted or top-dose-only effect, or another doubt; inactive means no such curve, though single readings can be large; an effect the other way counts as inactive or inconclusive. Numbered stars: 1 amine (or outer) side, 2 acyl side, 3 side chain; on linkers, the order of the positions; unused ones are H or OH. Bridge positions count the residues as written; N and C are the ends. Square brackets hold non-standard residues; d marks the D form. Peptide text beside a SMILES is read from it. I, II: the chains in the order shown. Actinocin(9to1) = Cc1c2oc3c(C)ccc(C(=O)[*:1])c3nc-2c(C(=O)[*:2])c(N)c1=O; NMeV = CN[C@H](C(=O)O)C(C)C; Sar = CNCC(=O)O

Key:
[1] = qHTS of pediatric cancer cell lines to identify multiple opportunities for drug repurposing: Primary screen for TC32 cells (AID 1347089); further: nearly all actives have a fitted effect of over 60% in size; further: potency means the concentration at half of the fitted maximal effect
Outline: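 qHTS, TC32, 48 h drug treatment, CellTiter-Glo luminescence as a proxy for metabolically active cells; primary top concentration 46 µM (MIPE 11-pt, NPC 8-pt); confirmatory 11-pt.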

[2] = qHTS of pediatric cancer cell lines to identify multiple opportunities for drug repurposing: Primary screen for DAOY cells (AID 1347090); further: nearly all actives have a fitted effect of over 55% in size; further: potency means the concentration at half of the fitted maximal effect
Outline: (§1)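 Viability measured as metabolically active cells via CellTiter-Glo luminescence following 48 hours of compound exposure, 11-point dilutions in confirmatory testing. 500-1,000 cells/well plated 5 hours before dosing; controls were DMSO and 2.3 µM bortezomib.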

[3] = qHTS of pediatric cancer cell lines to identify multiple opportunities for drug repurposing: Primary screen for SK-N-MC cells (AID 1347093); further: potency means the concentration at half of the fitted maximal effect
Outline: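 Metabolically active cells were quantified by ATP-dependent luminescence (CellTiter-Glo, 15 min at room temperature) following 48 h treatment. Cells had been plated at 500-1,000 per well and settled for 5 h beforehand.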

[4] = qHTS of pediatric cancer cell lines to identify multiple opportunities for drug repurposing: Primary screen for U-2 OS cells (AID 1347096); further: nearly all actives have a fitted effect of over 50% in size; further: potency means the concentration at half of the fitted maximal effect
Outline: (§2)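 Viability after 48 h compound treatment at 37C, 500-1,000 cells/well, read as ATP luminescence with CellTiter-Glo. Primary screens used 11-point (MIPE, 0.78 nM-46 µM) or 8-point (NPC, 0.59 nM-46 µM) final concentrations; follow-up screens used 11-point dilutions.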

[5] = qHTS of pediatric cancer cell lines to identify multiple opportunities for drug repurposing: Primary screen for SK-N-SH cells (AID 1347098); further: nearly all actives have a fitted effect of over 65% in size; further: potency means the concentration at half of the fitted maximal effect
Outline: (§3)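 Cells (500-1,000/well) rested 5 h, then received compounds for 48 h; metabolically active cells were measured by CellTiter-Glo luminescence. Final concentrations spanned up to 46 µM (MIPE, 11-point) or 0.59 nM-46 µM (NPC, 8-point) in primary screens, 11-point in follow-ups.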

[6] = qHTS of pediatric cancer cell lines to identify multiple opportunities for drug repurposing: Primary screen for OHS-50 cells (AID 1347103); further: nearly all actives have a fitted effect of over 40% in size; further: potency means the concentration at half of the fitted maximal effect
Outline: as §3

[7] = qHTS of pediatric cancer cell lines to identify multiple opportunities for drug repurposing: Primary screen for Saos-2 cells (AID 1347097); further: nearly all actives have a fitted effect of over 40% in size; further: potency means the concentration at half of the fitted maximal effect
Outline: (§4)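 500-1,000 cells/well; 5 h pre-incubation 37 °C/5% CO2; compound pinned; 48 h; CellTiter-Glo, 15 min RT; luminescence. MIPE 11-pt from 0.78 nM, NPC 8-pt from 0.59 nM final. Bortezomib 2.3 µM final as positive control.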

[8] = qHTS of pediatric cancer cell lines to identify multiple opportunities for drug repurposing: Primary screen for Rh18 cells (AID 1347102); further: nearly all actives have a fitted effect of over 65% in size
Outline: as §2

[9] = qHTS of pediatric cancer cell lines to identify multiple opportunities for drug repurposing: Primary screen for RD cells (AID 1347104); further: nearly all actives have a fitted effect of over 55% in size; further: potency means the concentration at half of the fitted maximal effect
Outline: as §4

[10] = qHTS of pediatric cancer cell lines to identify multiple opportunities for drug repurposing: Primary screen for SJ-GBM2 cells (AID 1347091); further: potency means the concentration at half of the fitted maximal effect
Outline: as §1

[11] = qHTS of pediatric cancer cell lines to identify multiple opportunities for drug repurposing: Primary screen for NB-EBc1 cells (AID 1347095); further: potency means the concentration at half of the fitted maximal effect
Outline: as §4

[12] = qHTS of pediatric cancer cell lines to identify multiple opportunities for drug repurposing: Primary screen for NB1643 cells (AID 1347099); further: nearly all actives have a fitted effect of over 50% in size; further: potency means the concentration at half of the fitted maximal effect
Outline: as §4

[13] = qHTS of pediatric cancer cell lines to identify multiple opportunities for drug repurposing: Primary screen for A673 cells (AID 1347092); further: nearly all actives have a fitted effect of over 45% in size; further: potency means the concentration at half of the fitted maximal effect
Outline: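 Luminescence from CellTiter-Glo, taken after 15 min at room temperature, served as the proxy for metabolically active cells following 48 h treatment. Both potency and efficacy were taken from curves fitted to the titration data.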

[14] = qHTS of pediatric cancer cell lines to identify multiple opportunities for drug repurposing: Primary screen for BT-37 cells (AID 1347094); further: potency means the concentration at half of the fitted maximal effect
Outline: as §4

[15] = qHTS of pediatric cancer cell lines to identify multiple opportunities for drug repurposing: Primary screen for LAN-5 cells (AID 1347100); further: potency means the concentration at half of the fitted maximal effect
Outline: as §2

[16] = qHTS of pediatric cancer cell lines to identify multiple opportunities for drug repurposing: Primary screen for BT-12 cells (AID 1347101); further: nearly all actives have a fitted effect of over 25% in size; further: potency means the concentration at half of the fitted maximal effect
Outline: as §3

Measured: Potency

CC/C(=C(/CC)c1ccc(O)cc1)c1ccc(O)cc1
inactive: [1] | [4]
active: [2] 21.1 µM | [3] 6.68 µM | [5] 5.45 µM | [6] 15.5 µM

CC(=O)Oc1ccc2c(c1)CC[C@@H]1[C@@H]2CC[C@]2(C)[C@@H](O)CC[C@@H]12
active: [7] 23.7 µM
inactive: [1] | [2] | [4] | [8] | [9]

CN1CCN(CCCN2c3ccccc3Sc3ccc(S(=O)(=O)N(C)C)cc32)CC1
active: [10] 18.8 µM | [5] 15.4 µM | [6] 24.6 µM
inactive: [1] | [2] | [11] | [4] | [12]

Cc1c2oc3c(C)ccc(C(=O)N[C@@H]4C(=O)N[C@H](C(C)C)C(=O)N5CCC[C@H]5C(=O)N(C)CC(=O)N(C)[C@@H](C(C)C)C(=O)O[C@@H]4C)c3nc-2c(C(=O)N[C@@H]2C(=O)N[C@H](C(C)C)C(=O)N3CCC[C@H]3C(=O)N(C)CC(=O)N(C)[C@@H](C(C)C)C(=O)O[C@@H]2C)c(N)c1=O (I: T[dV]P[Sar][NMeV] / II: T[dV]P[Sar][NMeV]; ester I:1-I:C, II:1-II:C; linker I:N-II:N via Actinocin(9to1))
active: [1] 0.0149 µM | [2] 0.0211 µM | [13] 4.2 nM | [3] 0.0027 µM | [14] 2.8 nM | [4] 0.0422 µM | [7] 0.0841 µM | [5] 0.0034 µM | [16] 0.0069 µM | [6] 0.0347 µM | [9] 0.0133 µM
inactive: [11] | [15]

CN(C)CCCOc1nn(Cc2ccccc2)c2ccccc12
inactive: [1] | [2] | [7] | [12] | [8]

COc1cc(C(=S)N2CCOCC2)cc(OC)c1OC
not listed: [2]
inactive: all other assays above

CN1CCC(=C2c3ccccc3Sc3ccccc32)CC1
inactive: [1] | [2] | [11] | [4] | [12] | [15]
active: [5] 19.4 µM | [6] 17.4 µM

C[n+]1c2cc(N)ccc2cc2ccc(N)cc21 (tested in a mixture with another compound)
active: [1] 14.9 µM | [2] 21.1 µM | [13] 5310 nM | [3] 8.41 µM | [14] 3470 nM | [11] 11.9 µM | [4] 13.3 µM | [5] 3.86 µM | [12] 7.5 µM | [15] 5.96 µM | [16] 3.89 µM | [6] 17.4 µM | [9] 15 µM

CCOC(=O)COc1ccc2c(C)c(CCN(CC)CC)c(=O)oc2c1Cl
not listed: [2] | [5] | [10] | [12]
inactive: all other assays above

CC(=O)OCC(=O)NCCCOc1cccc(CN2CCCCC2)c1
not listed: [2] | [8]
inactive: all other assays above

C=C1C(=C/C=C2\CCC[C@]3(C)[C@@H]([C@H](C)/C=C/[C@@H](O)C4CC4)CC[C@@H]23)C[C@@H](O)C[C@@H]1O
active: [6] 30.9 µM
inactive: [1] | [10] | [8] | [9]

CCOC(=O)[C@H](CCc1ccccc1)N[C@@H](C)C(=O)N1Cc2ccccc2C[C@H]1C(=O)O
not listed: [2] | [3] | [5] | [7] | [8] | [16]
inactive: all other assays above

CC(C)(C)CC(C)(C)c1ccc(O)c(Cc2ccc(Cl)cc2Cl)c1
inactive: [1]
active: [10] 21.1 µM | [11] 13.3 µM | [7] 16.8 µM | [15] 21.1 µM | [6] 24.6 µM

CC1=C(C(=O)O)N2C(=O)[C@@H](NC(=O)[C@H](N)c3ccc(O)cc3)[C@H]2SC1
not listed: [2] | [3]
inactive: all other assays above

CCCCCC=CCC=CCCCCCCCC(=O)OCC
inactive: [1] | [10] | [14] | [4] | [12] | [15] | [16] | [6] | [9]

O=c1[nH]c(=O)n([C@H]2C[C@H](O)[C@@H](CO)O2)cc1C(F)(F)F
active: [1] 1.05 µM | [14] 550 nM | [15] 1.33 µM | [16] 13.8 µM
inactive: [10] | [4] | [7] | [8] | [9]

CC(C)(C)NC(=O)[C@@H]1CN(Cc2cccnc2)CCN1C[C@@H](O)C[C@@H](Cc1ccccc1)C(=O)N[C@H]1c2ccccc2C[C@H]1O
not listed: [2] | [12]
inactive: all other assays above

CC(=O)OCC(=O)[C@@]12OC(C)(C)O[C@@H]1C[C@H]1[C@@H]3C[C@H](F)C4=CC(=O)C=C[C@]4(C)[C@@]3(F)[C@@H](O)C[C@@]12C
not listed: [2] | [3] | [6] | [7] | [8] | [14]
inactive: all other assays above

O=C(OCC(O)CO)c1ccccc1Nc1ccnc2cc(Cl)ccc12 (configuration not stated)
active: [7] 23.7 µM
not listed: [2] | [3] | [5] | [6] | [14]
inactive: all other assays above

O=C1OC2(c3ccc(O)cc3Oc3cc(O)ccc32)c2ccccc21
not listed: [2] | [13]
inactive: all other assays above
